Assay outcomes (PubChem BioAssay)
Sampled rows, rich in hits. Any-hit rate of the full collection: about 6%.
D1 agonist: Allosteric Agonists of the Human D1 Dopamine Receptor: qHTS | HEK293 T-REx D1 cells, calcium flux, agonist mode | 1% of 360,000 active | D(1A) dopamine receptor (Homo sapiens), P21728 | activation, % at 2 µM | AID 504660, 2011; in the data active = activation above about 30%; note: 0% is about no effect
Target sequence (P21728 whole entry, looked up): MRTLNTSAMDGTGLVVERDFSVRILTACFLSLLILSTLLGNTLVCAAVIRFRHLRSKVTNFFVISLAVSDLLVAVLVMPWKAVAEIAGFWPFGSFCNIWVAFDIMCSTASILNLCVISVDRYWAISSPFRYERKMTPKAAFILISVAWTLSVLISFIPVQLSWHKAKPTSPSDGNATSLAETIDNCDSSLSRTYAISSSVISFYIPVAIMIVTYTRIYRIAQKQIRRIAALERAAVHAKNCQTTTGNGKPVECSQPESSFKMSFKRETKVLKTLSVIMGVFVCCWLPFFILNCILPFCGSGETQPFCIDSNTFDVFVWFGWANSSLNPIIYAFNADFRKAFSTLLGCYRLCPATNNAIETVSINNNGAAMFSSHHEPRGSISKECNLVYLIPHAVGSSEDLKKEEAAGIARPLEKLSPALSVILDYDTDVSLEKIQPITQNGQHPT
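Inducible HEK293 T-REx D1 cells, force-coupled to calcium signalling, were plated at 4000 cells/well with tetracycline and held overnight at 30 C. After no-wash calcium dye loading, compound-evoked calcium rise over 180 s flagged agonists.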
D1 potentiator: Potentiators of Human D1 Dopamine Receptor: qHTS | HEK293 TREx D1 cells, calcium flux, dopamine EC20 potentiation | potentiation, % at 10 µM | 0.036% of 360,000 active | D(1A) dopamine receptor (Homo sapiens), P21728; in the data active = potentiation above about 30%; note: 0% is about no effect
D3 ag: qHTS of D3 Dopamine Receptor Agonist: qHTS; D3R DiscoveRx beta-arrestin cells, luminescence, 90 min; max activation, %; 0.58% of 410,000 active; in the data active = max activation above about 30%; note: 0% is about no effect
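Agonist mode: compounds and dopamine controls were applied to plated cells for 90 min at 37 degrees C after an overnight attachment at 1500 cells/well. Luminescent read-out followed 30 - 60 minutes at room temperature with DiscoveRx detection reagent.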
D3 antag: qHTS of D3 Dopamine Receptor Antagonist: qHTS | AID 652054, 2013 | D3R cells, DiscoveRx beta-arrestin luminescence, antagonist mode; active compounds read low | 2.5% of 360,000 active | max response, negative = inhibition, %; in the data active = max response below about -50%; inconclusive = no clear call, values can overlap the other calls; note: % is set by controls: 0 for no effect and ±100 for the full control effect
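Cells plated overnight at 1500 cells/well, then exposed to library compounds with dopamine controls for 90 minutes at 37 degrees C. DiscoveRx reagent added for 30–60 minutes at room temperature; luminescence read, quantitative HTS format.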
D1 antagonist: Antagonist of Human D 1 Dopamine Receptor: qHTS | D(1A) dopamine receptor (Homo sapiens), P21728 | HEK293 TREx D1 cells, calcium flux, dopamine EC80; active compounds read low | activity change, negative = inhibition, % at 10 µM | 3.2% of 360,000 active; in the data active = activity change below about -30%; note: % is set by controls: 0 for no effect and ±100 for the full control effect
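Antagonism measured as reduced calcium response to an EC80 dopamine addition following 180 s compound pre-read; cells were inducible HEK293 Trex D1 plated overnight at 30 C, read kinetically at 1 cycle/sec.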
Active calls of the source: *; ? = inconclusive; · = not tested or not shown; ! = not active in a repeat.

SMILES	D1 agonist	D1 potentiator	D3 ag	D3 antag	D1 antagonist
N#CC(c1ccc(Cl)cc1)c1ncc(C(F)(F)F)cc1Cl (centres undefined)	25	-4	-3	-22	-51*
Cc1ccc(S(=O)(=O)c2cn(Cc3ccccc3F)c3cc4c(cc3c2=O)OCO4)cc1	6	-4	-8	·	4
CCN1C(=S)SC(=O)C1=C1C=C(C)N(CCO)C(C)=C1	34*	-2	-8	-21	0
CCOCC(=O)Nc1c(C(=O)Nc2ccc(OC)cc2OC)oc2ccccc12	-3	12	73*	39	23
COc1ccccc1NC(=O)C1CCCN(C(=O)Nc2ccc(F)cc2)C1 (centres undefined)	0	1	21	8	-81*
COc1cccc(/C=C/C(=O)Nc2ccc3nc(N4CCN(C)CC4)cc(C)c3c2)c1OC	7	-1	-20	·	-5
Clc1ccc(CN2CCN(c3ncccn3)CC2)cc1	7	-1	36*	14	38
N#Cc1c(C(F)(F)F)cc(-c2ccco2)nc1SCc1ccncc1	37*	-3	-1	-2	-10
Cc1oc(-c2ccc(Cl)cc2)nc1CSCC(=O)NC1CCN(Cc2ccccc2)CC1	12	-8	-30	-76*	-3
CN(Cc1ccccc1)c1nc2c(S(=O)(=O)c3cccc(Cl)c3)nnn2c2ccsc12	2	-3	7	·	-32*
CCCN(c1ccc(C(=O)OC)cc1)S(=O)(=O)c1ccccc1	1	3	6	5	10
CCCn1c(=O)c2sccc2n2c(CCCC(=O)N3CCN(c4ccc(OC)cc4)CC3)nnc12	3	-4	3	·	3
CCCCN(CC)C(=O)c1ccc2c(c1)NC(=O)c1ccccc1S2	3	0	6	·	-45*
COc1cc(CNC(=O)c2cc(-c3ccc(OC)cc3C)n[nH]2)cc(OC)c1	·	·	2	23	·
COc1ccc(OC)c(NC(=O)N2CCC3(CC2)Oc2ccccc2C(=O)N3Cc2ccccc2F)c1	-1	0	-7	·	3
O=C(O)c1cc(-c2ccc(Br)s2)nc2ccccc12	2	2	2	-2	0
CCOc1ccc(N(CC)C(=O)c2cc3c(s2)-c2ccc(Cl)cc2SC3)cc1	3	-3	-2	·	3
Cc1ccc(CNC(=O)CCc2c(C)nc3nc(C)nn3c2C)cc1	0	-2	2	·	-10
CCN1C(=O)/C(=C/C=C2/CCCN2C)OC1=S	30*	-4	-4	0	-9
Nc1nnnn1/N=C/c1ccc(N2CCCCC2)c([N+](=O)[O-])c1	1	0	-6	-54*	-3
CCCS(=O)(=O)NC(=O)C1(C)CCN(C(=O)COc2ccc(Cl)cc2Cl)C1 (centres undefined)	·	·	76*	14	·
C/C(=N\Nc1ccc(S(=O)(=O)Nc2ccccc2)cc1[N+](=O)[O-])c1ccncc1	1	-4	·	·	-32*
COc1ccc(Cl)cc1NC(=O)c1c(C(=O)Nc2cccc(C)c2C)sc2nc(C)cc(=O)n12	0	0	5	·	-5
Cc1cccc(NC(=O)/C=C/c2ccc([N+](=O)[O-])s2)c1	1	-6	-6	?	-17
C=CC[C@H](CC(=O)N(CCO)Cc1ccccc1)C(=O)N[C@H](C)COC(=O)[C@@H](CC=C)Cc1ccc(F)cc1	·	·	7	24	·
SMILES	D1 agonist	D1 potentiator	D3 ag	D3 antag	D1 antagonist
O=c1c(S(=O)(=O)c2ccccc2)cn(Cc2ccc(F)cc2)c2cc(N3CCCCC3)c(F)cc12	2	-1	3	·	-44*
CCC(C(=O)NCCc1ccc(OC)c(OC)c1)n1nc(C)c2sc3ccccc3c2c1=O (centres undefined)	3	-2	-3	·	-10
C=C[C@@H]1CN2CCC1C[C@@H]2[C@@H](O)c1ccnc2ccc(OC)cc12 (some centres undefined)	1	-5	-44	-62*!	-3
CC1CN(CCCOc2ccc([N+](=O)[O-])cc2)CC(C)O1 (centres undefined)	2	-1	-7	-15	11
CN1C2CCC1/C(=C/c1cccn1C)C(=O)/C2=C\c1cccn1C	187*	-4	0	-3	-6
COc1ccccc1NC(=O)Cn1c2ccccc2c2nc3n(c(=O)c21)CCS3	2	-4	-16	-10	-44*
Cc1ccc(S(=O)(=O)c2nnn(CC(=O)Nc3ccccc3C)c2N)cc1	17	3	-3	·	8
Cc1cccc(N2CCN(CC(O)COc3ccc(Cl)cc3)CC2)c1 (centres undefined)	15	-5	3	-80*	-11
CCCSc1nsc(NC(=O)Nc2ccc(F)cc2F)n1	33*	-8	2	13	-60*
O=C(CSc1ccccc1C(=O)N1CCN(c2ccccc2)CC1)N1CCCC1	0	-10	0	1	-44*
COc1ccc(N(CC(=O)Nc2nccs2)S(=O)(=O)c2c(C)nn(C)c2C)cc1	0	-1	1	-16	-55*
CN(C)CCN1C(=O)C(O)=C(C(=O)c2cc3ccccc3o2)C1c1cccc(Br)c1 (centres undefined)	0	-4	-7	?	-38*
CCOc1ccc(C(=O)Nc2onc3c2CCCC3)cc1	-2	-1	1	·	-13
C=CCC1Cc2c(cccc2[N+](=O)[O-])C(CC=C)N1 (centres undefined)	10	-5	41*	8	0
CCCOc1ccc(C(=O)Nc2ccc(Cl)c(-c3nc4ncccc4o3)c2)cc1	4	-2	8	·	-17
COc1cc(C2C(C(=O)c3cccs3)=C(O)C(=O)N2c2cc(C)on2)ccc1O (centres undefined)	0	4	-2	0	-11
Cc1ccc(-c2c(C(=O)N/N=C/c3cccs3)nnn2-c2nonc2N)cc1	76*	20	1	0	42
Cc1oc(-c2ccccc2Cl)nc1CS(=O)CC(=O)NC1CC1 (centres undefined)	0	-4	-7	-2	-60*
O=C(Oc1c(CN2CCOCC2)cc(Cl)c2cccnc12)c1ccccc1	0	-2	-34	?	-1
CCC(C)NCCOCCOc1ccccc1-c1ccccc1 (centres undefined)	5	-8	-27	-69*	-1
Cc1cccnc1C(NC(=O)C1CCN(CCCc2ccccc2)CC1)c1ccc(Cl)cc1 (centres undefined)	·	·	-16	-78*	·
Cn1nnnc1SCCCNCc1ccc(-c2ccc(Br)cc2)o1	41*	0	-31	·	-21
CCSC1=N/C(=C/c2ccsc2)C(=O)N1c1ccccc1	5	-12	11	5	-72*
CCCCN(C)CCC(=O)Nc1ccc2c(c1)CCC2	10	0	-15	-57*	-25
COc1ccc(N2C(=O)CSC23C(=O)N(CC(=O)Nc2ccccc2F)c2ccccc23)cc1 (centres undefined)	9	-3	-3	·	-2
CCOC(=O)c1ccc(NC(=O)CN2CCc3ccccc3C2)cc1	15	5	-5	-62*	-4
